Experimental data: PubChem BioAssay AID434989 (The Scripps Research Institute Molecular Screening Center, 2010)
In all, about 330,000 compounds went through this assay and about 1,400 (0.42%) were called active.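 Rule for the calls: active = inhibition above its plate's threshold, mean inhibition of all tested compounds on the plate plus 3 SD (cut at about 37% in these data); inactive = the rest.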 Shown is part of a subset that was picked to be rich in actives.

What follows are compounds tested against Orexin/Hypocretin receptor type 1 (Homo sapiens) (UniProt O43613) (assay: blockers of orexin-A calcium signaling via HCRTR1 – fluorescence, CHO/OX1R cells, Fluo-8 calcium, primary screen (AID 434989;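 note: 0% = orexin A challenge wells and 100% = SB-334867-A antagonist wells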)). Details: Fluo-8 calcium fluorescence, at 5 µM, hits give high values.
Chain of Orexin/Hypocretin receptor type 1 (Homo sapiens) (O43613 whole entry, looked up): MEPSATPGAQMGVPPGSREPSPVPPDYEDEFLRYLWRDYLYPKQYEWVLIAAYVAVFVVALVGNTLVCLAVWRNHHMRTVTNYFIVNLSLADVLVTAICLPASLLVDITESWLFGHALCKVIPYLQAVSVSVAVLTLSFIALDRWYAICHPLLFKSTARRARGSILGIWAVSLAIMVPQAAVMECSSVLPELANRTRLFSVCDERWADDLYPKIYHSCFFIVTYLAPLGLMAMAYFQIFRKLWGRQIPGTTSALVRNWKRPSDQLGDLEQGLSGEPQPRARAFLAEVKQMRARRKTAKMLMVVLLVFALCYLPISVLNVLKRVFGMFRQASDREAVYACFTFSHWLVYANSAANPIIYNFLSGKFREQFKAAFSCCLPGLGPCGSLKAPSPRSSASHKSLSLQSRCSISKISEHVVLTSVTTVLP

inhibition, active:
O=C(Nc1ccc(C2CC2(Cl)Cl)cc1)c1cccc([N+](=O)[O-])c1 (stereo not drawn) 45.8%, COc1ccc(NS(=O)(=O)c2ccc(NC(=S)NC(=O)CC(C)C)cc2)cc1 50.3%, CC1(C)C=Cc2c(ccc3c2OC[C@@H](c2ccc(O)cc2O)C3)O1 47.2%, COc1cccc(/C=N/Nc2cc(C)nc(-c3ccccc3O)n2)c1O 93.8%, O=c1c2ccccc2nc2n1C(CSCc1cccc(C(F)(F)F)c1)CS2 (stereo not drawn) 45.5%, O=C(CC(O)(C(F)(F)F)C(F)(F)F)Nc1ccc(Cl)c(Cl)c1 62.6%, CCCN(CC(=O)Nc1ccccc1OC)C(=O)CCC(=O)c1ccc(F)cc1 44.7%, O=C(/C=C(O)/C=C/c1ccc(O)cc1)/C=C/c1ccc(O)cc1 88%, O=C(NC(Nc1nc2ccc([N+](=O)[O-])cc2s1)(C(F)(F)F)C(F)(F)F)c1ccccc1 59.4%, N#C/C(=C/c1ccc(N2CCCCC2)o1)C(=O)NCCc1c[nH]c2ccccc12 61.6%

inhibition, inactive:
CN(c1ccccc1)S(=O)(=O)c1cccc(NC(=O)Cc2c(F)cccc2Cl)c1 11.3%, COc1ccc2[nH]c3c(c2c1)CCN1C(=O)C(CC(=O)NCc2cccc(C(F)(F)F)c2)C[C@H](C(=O)N2CCOCC2)[C@@]31C (stereo partly drawn) -21.4%, C=CCC[C@H](Cc1ccc(F)cc1)C(=O)OC[C@H](C)NC(=O)[C@H](CC=C)CC(=O)N(CCO)Cc1ccccc1 6.31%, CSc1ccc(NC(=O)/C=C/C(=O)O)cc1 -13%, COc1ccc(/C=N/NC(=O)c2ccc3c(c2)OCCO3)c(OC)c1 -14.1%, NS(=O)(=O)c1cccc(NC(=O)COC(=O)c2cc([N+](=O)[O-])ccc2N2CCCC2)c1 -7.78%, O=C(C[C@@H]1C/C=C\CCC(=O)OC[C@@H]2CCCN2C1=O)NCCO -14.7%, CN(C)S(=O)(=O)c1ccc(N2CCCC2=O)c([N+](=O)[O-])c1 -12.1%, O=C(CCNC(=O)c1ccccc1)Nc1nc2ccccc2s1 -8.05%, CC(C)COc1ccc(C(=O)NNC(=O)CCC(=O)c2cccs2)cc1 -18.4%, CCN(C(=O)COC(=O)CCC(=O)c1cccs1)C1CCCCC1 -13.9%, C/C(N)=C(/C#N)C(=O)COC(=O)c1cc(-c2cccc(Br)c2)nc2ccccc12 15.2%, O=C(C[C@H]1C/C=C\C[C@@H](NC(=O)OCC2c3ccccc3-c3ccccc32)C(=O)O[C@@H](c2ccccc2)CNC1=O)N[C@H](CO)Cc1ccccc1 -18.2%, Cc1cccn2c(=O)c(/C=C3\SC(=S)N(CC(C)C)C3=O)c(NCCCOC(C)C)nc12 -8.49%, Cc1ccc(NC(=O)COC(=O)C2CC2)cc1S(=O)(=O)N1CCOCC1 0.29%, CC(C)(C)NS(=O)(=O)NC(=O)C1=C(N2CCCC2)COC1=O -2.12%, CC(C)n1cnc2c(NCc3ccccc3)cc(N[C@@H](CO)Cc3ccccc3)cc21 -6.91%, CCOC(=O)COn1c(=O)c(-c2ccc(OCC)cc2)[n+]([O-])c2ccccc21 -31.8%, COc1ccc(N2CCN(C(CNS(=O)(=O)c3ccc(C)cc3)c3ccccc3)CC2)cc1 (stereo not drawn) -26.8%, O=C(CSc1ncnc2sccc12)NC1CCS(=O)(=O)C1 (stereo not drawn) -10.8%, CC(=O)Nc1ccc(NC(=O)COC(=O)C2CCC(C(C)(C)C)CC2)cc1 (stereo not drawn) -1.79%, COc1ccc(N2C(=O)c3cccc4cccc(c34)C2=O)nn1 -17.9%, COc1cc(/C=C/C(=O)OCC(=O)NC2CC2)cc(OC)c1OC -7.25%, O=C(c1cc(COc2ccc(F)c(F)c2)on1)N1CCOCC1 -5.38%, O=C(NNS(=O)(=O)c1c(F)cc(F)c(Cl)c1F)C12CC3CC(CC(C3)C1)C2 4.78%, COc1ccccc1NC(=O)CCCc1c[nH]c2ccccc12 -3.22%, CCOc1ccc(NC(=O)NNC(=O)c2ccc(Cl)cc2Cl)cc1 -32.5%, Cc1ccc(S(=O)(=O)Nc2ccc3c(c2)C(=O)N([C@H](C)CO)C[C@@H](C)[C@@H](CN(C)C(=O)Nc2cccc4ccccc24)O3)cc1 1.83%, CCn1c(COc2cccc(OC)c2)nnc1SCC(=O)N1CCOCC1 -6.58%, CCn1nnc2cc(C(=O)Nc3ccc(C(=O)OC(C)C)cc3)ccc21 -14.8%, CCCCn1c(N)c(N(CCOC)C(=O)c2cccc(OCc3ccccc3)c2)c(=O)[nH]c1=O -25.9%, COc1ccc(NC(=O)Nc2ccc3c(c2)C(=O)N([C@H](C)CO)C[C@H](C)[C@@H](CN(C)C(=O)Nc2ccc4c(c2)OCO4)O3)cc1 1.29%, COc1cccc2sc3cc(NCC[C@@H]4CCCN4C)ccc3c(=O)c12 -2.27%, O=C(Nc1ccc(C(=O)N2CCCCC2)cc1)c1cccc([N+](=O)[O-])c1 1.86%, Cc1nn(-c2ccccc2)nc1C(=O)OCC(=O)N1CCCCC1C (stereo not drawn) -14.9%, O=C(CN1C(=O)NC2(CCCC2)C1=O)Nc1cc(C(F)(F)F)ccc1N1CCOCC1 -28.3%, Cn1c(N)c(C(=O)COC(=O)c2cccc(S(=O)(=O)N3CCOCC3)c2)c(=O)n(C)c1=O -27.4%, COc1ccc(-c2sc3ccc(OC)cc3c2C#Cc2ccccn2)cc1 -20.1%, CCc1ccccc1OCC(=O)Nc1ccc2c(c1)OCCO2 3.6%, CCCSc1ccc([C@H]2N[C@@](Cc3ccccc3)(C(=O)OC)[C@H]3C(=O)N(C)C(=O)[C@@H]23)cc1 -27.9%, COc1ccc(NC(=O)C2CCCN(S(=O)(=O)c3cccc4cccnc34)C2)cc1 (stereo not drawn) -34.5%, Cc1ccc(NC(=O)c2ccc(Cl)nc2)cc1S(=O)(=O)N1CCOCC1 -13.6%, CCN([C@H](CO)C(C)C)S(=O)(=O)c1ccccc1Br 1.51%
